Screens from PubChem.
Compounds with a hit are over-represented: about 12% of the library has one in this group of screens.
PI5P4Ka inh: blocks human PI5P4K alpha kinase activity. P48426. PI5P4Kalpha enzyme, ADP-Glo luminescence, 60 min; hits give low values. max response, %. 330,000 compounds, 1.2% hits. AID 652105; active = max response of -50% or lower; inconclusive = between -30% and -50%; inactive = -30% or higher; note: value at the top dose of about 77 µM; % is set by controls: 0 for no effect and ±100 for the full control effect
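qHTS, 1536-well: enzyme/substrate mix, compound by pin tool, 5 microM ATP final; RT 60 min; ADP-Glo reagents 1 (45 min) then 2 (30 min); luminescence.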
PLK1 PBD block: inhibitors of human PLK1 polo-box domain binding; P53350; Plk1 PBD binding of FITC phosphopeptide, fluorescence polarization; Potency, µM, for inactives: max response, negative = inhibition, hits mostly inhibitors; 360,000 compounds, 2.8% hits; AID 720504; note: potency is the fitted concentration of half-maximal effect; series mostly up to about 57 µM; % is set by controls: 0 for no effect and ±100 for the full control effect; nearly all actives have a fitted effect of over 65% in size
BAZ2B inh: BAZ2B (human) inhibition; Q9UIF8; AlphaScreen BAZ2B-H3K14Ac peptide displacement; Potency, µM (titrated, usually from 114 µM), for the others: top-dose activity change, negative = inhibition, usual class: inhibitors; 360,000 compounds, 4.4% hits; AID 504333; note: potency is the fitted concentration of half-maximal effect; % is set by controls: 0 for no effect and ±100 for the full control effect; nearly all actives have a fitted effect of over 60% in size
Target sequence (Q9UIF8 whole entry, looked up): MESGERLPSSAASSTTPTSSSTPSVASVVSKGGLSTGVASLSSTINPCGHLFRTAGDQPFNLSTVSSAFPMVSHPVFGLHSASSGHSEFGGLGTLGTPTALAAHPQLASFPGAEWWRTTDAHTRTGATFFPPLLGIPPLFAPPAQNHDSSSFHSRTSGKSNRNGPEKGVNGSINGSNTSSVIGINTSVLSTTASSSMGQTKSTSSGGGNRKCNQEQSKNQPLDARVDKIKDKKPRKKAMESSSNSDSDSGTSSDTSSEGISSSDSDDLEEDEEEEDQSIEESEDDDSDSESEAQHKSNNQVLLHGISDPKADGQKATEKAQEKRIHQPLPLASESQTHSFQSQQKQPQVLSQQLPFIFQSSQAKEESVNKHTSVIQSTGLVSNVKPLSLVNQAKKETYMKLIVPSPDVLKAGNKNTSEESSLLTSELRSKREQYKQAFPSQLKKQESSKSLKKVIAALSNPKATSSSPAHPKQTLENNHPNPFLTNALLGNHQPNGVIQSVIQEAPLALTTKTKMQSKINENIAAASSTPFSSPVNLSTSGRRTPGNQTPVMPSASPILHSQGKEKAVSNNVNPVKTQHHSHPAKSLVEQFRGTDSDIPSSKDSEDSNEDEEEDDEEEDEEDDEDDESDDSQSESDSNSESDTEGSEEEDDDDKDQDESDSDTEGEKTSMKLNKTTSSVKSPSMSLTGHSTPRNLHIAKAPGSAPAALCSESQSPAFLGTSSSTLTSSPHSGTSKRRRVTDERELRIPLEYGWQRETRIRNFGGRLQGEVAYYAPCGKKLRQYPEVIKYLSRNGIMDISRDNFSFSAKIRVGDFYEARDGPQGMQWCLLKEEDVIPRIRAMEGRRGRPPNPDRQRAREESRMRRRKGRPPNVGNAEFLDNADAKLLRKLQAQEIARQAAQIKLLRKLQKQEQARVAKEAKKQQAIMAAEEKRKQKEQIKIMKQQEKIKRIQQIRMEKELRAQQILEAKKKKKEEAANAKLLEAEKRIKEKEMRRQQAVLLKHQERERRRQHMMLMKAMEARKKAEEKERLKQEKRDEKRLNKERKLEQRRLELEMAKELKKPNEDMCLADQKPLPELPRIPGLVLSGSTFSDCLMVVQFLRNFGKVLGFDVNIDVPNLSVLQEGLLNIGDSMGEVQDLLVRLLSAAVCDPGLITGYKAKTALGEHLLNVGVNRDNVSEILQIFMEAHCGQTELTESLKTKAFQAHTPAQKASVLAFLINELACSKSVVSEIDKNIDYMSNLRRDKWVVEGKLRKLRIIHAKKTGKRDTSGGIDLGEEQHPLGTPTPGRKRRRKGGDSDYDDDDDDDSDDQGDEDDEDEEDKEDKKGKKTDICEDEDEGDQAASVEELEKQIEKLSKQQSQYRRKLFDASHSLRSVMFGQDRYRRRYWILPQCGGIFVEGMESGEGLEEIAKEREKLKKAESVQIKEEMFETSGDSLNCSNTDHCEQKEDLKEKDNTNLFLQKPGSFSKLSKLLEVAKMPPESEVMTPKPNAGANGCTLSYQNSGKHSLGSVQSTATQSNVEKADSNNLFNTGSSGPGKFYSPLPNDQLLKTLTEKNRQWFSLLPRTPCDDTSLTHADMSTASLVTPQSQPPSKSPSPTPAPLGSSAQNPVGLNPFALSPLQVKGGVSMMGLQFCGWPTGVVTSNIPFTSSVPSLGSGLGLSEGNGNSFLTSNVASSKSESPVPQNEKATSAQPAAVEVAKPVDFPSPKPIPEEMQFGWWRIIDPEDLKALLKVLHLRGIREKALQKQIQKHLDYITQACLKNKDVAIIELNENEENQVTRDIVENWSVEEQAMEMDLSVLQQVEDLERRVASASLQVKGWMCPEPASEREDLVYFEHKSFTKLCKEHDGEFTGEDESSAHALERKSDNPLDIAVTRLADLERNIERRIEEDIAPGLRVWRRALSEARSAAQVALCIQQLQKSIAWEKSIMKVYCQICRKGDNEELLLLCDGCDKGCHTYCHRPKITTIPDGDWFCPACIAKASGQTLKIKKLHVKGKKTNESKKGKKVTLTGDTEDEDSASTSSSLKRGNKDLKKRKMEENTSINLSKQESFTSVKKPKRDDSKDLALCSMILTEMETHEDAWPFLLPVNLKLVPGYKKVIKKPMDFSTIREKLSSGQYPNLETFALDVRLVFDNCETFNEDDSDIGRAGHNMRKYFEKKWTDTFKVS
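Compounds, titrated to a top concentration of 110 uM, were incubated 30 min at room temperature with preformed BAZ2B/acetyl-K14 H3 peptide complex (50 nM each). Proximity signal was measured by AlphaScreen after 20 min with beads.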
HP1b chromo inh: HP1-beta chromodomain-methylated histone interaction inhibition | P83916 | AlphaScreen HP1-beta / biotin-H3K9me3 peptide binding | Potency, µM (titrated, usually from 114 µM), inactives show at the top dose activity change, negative = inhibition, hits mostly inhibitors | 390,000 compounds, 0.56% hits | AID 540317; note: potency is the fitted concentration of half-maximal effect; nearly all actives have a fitted effect of over 70% in size
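Compound inhibition of the preformed complex between 50 nM HP1-beta and 50 nM biotinylated H3K9me3 peptide was read by AlphaScreen. Buffer was PBS pH 7.4 with 0.01% Tween-20. Incubations ran 30 min at room temperature, with 10 ug/mL donor/acceptor beads.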
G9a block: inhibitors of human histone lysine methyltransferase G9a | AID 504332 | Potency, µM (titrated, usually from 102 µM), for inactives: at the highest dose activity, negative = inhibition, most hits filed as inhibitors | 350,000 compounds, 8.8% hits | G9a H3K9 monomethylation, AlphaScreen, 2 h; note: potency is the fitted concentration of half-maximal effect; % is set by controls: 0 for no effect and ±100 for the full control effect; nearly all actives have a fitted effect of over 75% in size
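Using a bead-based AlphaScreen, monomethylated H3K9 product from 2 h room-temperature reactions (G9a 20 nM, peptide 500 nM, SAM 20 uM) was detected with 0.5 ug/mL rabbit anti-H3K9me1 antibody.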
JMJD2A Tudor: inhibitors of human JMJD2A Tudor domain; 390,000 compounds, 4.4% hits; O75164; AlphaScreen JMJD2A-Tudor / H3K4me3 peptide binding; AID 504339; Potency, µM (highest dose often 114 µM), for the others: top-dose activity change, negative = inhibition, hits mostly inhibitors; note: potency is the fitted concentration of half-maximal effect; % is set by controls: 0 for no effect and ±100 for the full control effect; nearly all actives have a fitted effect of over 50% in size
Numbers without * were called inactive; ? = inconclusive; nt = no result given; [ ] = dose if it differs, or a comment. Unless noted, calls come from the whole dose curve; as a rule, active = well fitted curve in the direction sought with a large enough effect; inconclusive = small, poorly fitted or top-dose-only effect, or another doubt; inactive = no such curve, though single readings can be large; an effect the other way counts as inactive or inconclusive.

SMILES | PI5P4Ka inh | PLK1 PBD block | BAZ2B inh | HP1b chromo inh | G9a block | JMJD2A Tudor
Cc1occc1C(=O)NCc1cccc(CNC(=O)c2ccoc2C)c1 | -53* | ? | 50µM* | ? | 22µM* | 56µM*
Cc1ccc(-c2cc(C(=O)N(C)CC(=O)Nc3ccccc3Br)c3ccccc3n2)o1 | -21 | -12% | -1% | 0% | 8.9µM* | ?
CCN(C(=O)CCn1cnc2onc(-c3ccc(F)cc3)c2c1=O)c1ccc(OC)cc1 | nt | nt | 8%[57.1 µM] | 34% | -8%[59 µM] | -23%
O=C(CCN1C(=O)/C(=C/c2cccs2)SC1=S)Nc1ccccn1 | -1 | 4% | ? | 9% | 3.2µM* | -31%
Cc1cc(C)c(C)c(OCCN2CC(C)OC(C)C2)c1 (configuration not stated) | 0 | -2% | 32µM* | ? | 1.8µM* | 5.6µM*
COc1ccc(CN2CCN(C(C)C(=O)NC(C)c3ccc(F)cc3)CC2)cc1F (configuration not stated) | -6 | -3% | -4% | 23% | -2% | -7%
C[C@H](Nc1ccc(C(F)(F)F)cc1[N+](=O)[O-])C(=O)O | -3 | -10% | -15% | 1%[57 µM] | 56µM* | -18%
COc1ccc(Cl)cc1NC(=O)CCC(=O)N1CCOc2ccccc21 | nt | nt | -32% | 34% | -32%[59 µM] | 9%
COC(=O)[C@]12CCCCC=C1N(CCc1ccc(OC)c(OC)c1)C(=O)[C@H](CC(=O)N1CCN(C(=O)c3ccco3)CC1)C2 | -6 | -18% | nt | nt | nt | nt
Cc1ccc(NCc2nnc(SCC(=O)Nc3ccccc3)n2CC2CCCO2)c(C)c1 (configuration not stated) | 0 | -23% | ? | -19% | -11%[59 µM] | 56µM*
Nc1c(-c2ccc3c(c2)OCCO3)oc2ccccc2c1=O | 4 | ? | 34% | 45% | 50µM* | 30%[57.1 µM]
O=C(CSc1nc2ccccc2s1)NC1CCCC1 | 2 | -1% | -23% | 5% | 22µM* | -10%
COc1ccc([C@H]2CN(c3ccc(OC)cc3)C(=O)[C@@H]2CC(=O)Nc2ccccc2)cc1 | 2 | 6% | nt | nt | nt | nt
Cc1ccc2c(c1)C1(SC(C)C(=O)N1c1ccc(Cl)cc1)C(=O)N2 (configuration not stated) | -19 | -1% | nt | nt | nt | nt
O=C(O)c1c2c(nc3ccc(F)cc13)CCC2 | nt | -9% | 6% | 14% | -22%[59 µM] | -12%
COc1ccc(-c2nn(-c3ccccc3)cc2CNC[C@H]2O[C@@H](n3cnc(C(N)=O)n3)[C@H](O)[C@@H]2O)cc1 | 12 | -20% | nt | 20% | nt | -15%
COc1ccc(CC(=O)O/N=C(\N)c2ccncc2)cc1OC | 5 | -7% | nt | nt | nt | nt
NCC1O[C@H](O[C@@H]2C(O)[C@H](O[C@H]3OC(CO)C(O)C(N)C3O)[C@@H](N)C[C@H]2N)[C@@H](N)CC1O (some centres not stated) | nt | nt | nt | nt | -27%[2.33 µM] | nt
COc1ccc(Cc2cnc(N)nc2N)cc1OC | nt | nt | nt | nt | -5%[12.7 µM] | nt
S=C(NNc1ccnc2cc(Cl)ccc12)Nc1ccccc1Cl | -30 | 15µM* | ? | ? | 11µM* | 56µM*
CC(=O)Nc1cc(-c2ccoc2)cn2c(-c3ccccc3)cnc12 | ? | -25% | nt | nt | nt | nt
O=C1/C(=C/c2ccco2)CCc2ccccc21 | -3 | -11% | 40µM* | ? | 10µM* | -35%
O=S(=O)(O)c1cccc(N=Nc2c(O)ccc3ccccc23)c1 | -54* | -7% | 11µM* | ? | nt | ?
COC(=O)c1sccc1S(=O)(=O)N1CCN(c2cccc(C)c2C)CC1 | nt | nt | 3% | 17% | 30%[59 µM] | -8%
COCCc1nn2c(=O)cc(COC(=O)COc3ccc(F)cc3)nc2s1 | nt | nt | -4% | 36% | 29%[59 µM] | -8%
SMILES | PI5P4Ka inh | PLK1 PBD block | BAZ2B inh | HP1b chromo inh | G9a block | JMJD2A Tudor
COc1cc(NC(=O)[C@H](C)NC(=O)N2CCn3c2nc2ccccc23)cc(OC)c1 | 5 | ? | 50µM* | 40% | -11% | -24%
COc1ccc(C(=O)OCC(=O)Nc2ncc([N+](=O)[O-])s2)cc1OC | -77* | 9.5µM* | 50µM* | ? | -15%[12.7 µM] | 40µM*
COc1cccc(CNC(=O)Cn2ccc3cc(S(=O)(=O)N4CCCC4)ccc32)c1OC | 8 | 30µM* | -5%[57.1 µM] | 16% | 15% | ?
Cc1ccc(-n2cc(CNCCn3nc(C)cc3C)c(-c3ccc(F)cc3)n2)cc1 | 1 | -15% | -12% | 29% | 5%[0.501 µM] | -27%
COCc1nnc(NC(=O)CCCOc2ccccc2OC)s1 | -17 | 27µM* | -5% | -25% | ? | 50µM*
O=C(COc1ccc(-c2ccccc2)cc1)Nc1cccnc1 | 2 | 4% | 12% | 43% | 16%[59 µM] | -1%
CCOc1ccccc1NC(=O)CN1C=NS(=O)(=O)c2ccccc21 | nt | nt | 1% | 27% | 4%[59 µM] | -28%
O=C(OCCOCCO)c1ccccc1Nc1cccc(C(F)(F)F)c1 | nt | nt | nt | nt | 4%[5.15 µM] | nt
N#Cc1ccccc1S(=O)(=O)N1CCN(S(=O)(=O)c2ccc(Br)c(C(=O)O)c2)CC1 | -8 | ? | 8% | 8% | -12% | -21%
Cc1ccc(C(=O)OCc2cc3ccccc3[nH]c2=O)cc1 | nt | 4% | 2% | 16% | -5% | -12%
CC(C)C1=CC(=Nc2ccc(S(N)(=O)=O)cc2)C=C(C(C)C)C1=O | 4 | -7% | 45µM* | ? | nt | 56µM*
CC(=O)c1ccc2c(c1)N(Cc1ccc3ccccc3c1)C(=O)C(C)S2 (configuration not stated) | 1 | -1% | nt | nt | nt | nt
COc1cccc(C2=NOC(C(=O)Nc3ccccc3SC)C2)c1 (configuration not stated) | 1 | 30µM* | 3% | -18% | -4%[59 µM] | -5%[57.1 µM]
Cc1ccc(-c2nc(S(=O)(=O)c3ccc(C)cc3)c(SCC(N)=O)o2)cc1 | 4 | -20% | 3% | 29% | 25µM* | -12%
Cc1cc(C)nc(N/N=C/c2ccccc2)n1 | nt | -6% | -3% | 38% | 21%[59 µM] | -4%
CCN(CC)CCOc1c(C)cccc1Cl | 5 | -6% | 79µM* | 18% | -6% | -13%
COc1cccc(N2C(=O)CC(N3CCN(c4ccc([N+](=O)[O-])cc4)CC3)C2=O)c1 (configuration not stated) | 2 | -13% | -11% | 10% | ? | -24%
CC1CCN(S(=O)(=O)c2ccc(C(=O)N3CCCC(C(F)(F)F)C3)cc2)CC1 (configuration not stated) | 6 | 5% | -1% | 8% | 7% | -11%
O=C(CSc1nc2c([nH]c3ccccc32)c(=O)n1-c1ccc(F)cc1)N1CCCCCC1 | nt | nt | -1% | 5%[57 µM] | 9%[59 µM] | -12%
CCSC1=C(C#N)C(c2ccccc2OC)CC(=O)N1 (configuration not stated) | -1 | -14% | -4% | 30% | -3%[59 µM] | -10%
CCN(CC)S(=O)(=O)c1cccc(C(=O)N/N=C/c2ccccc2OCC(=O)O)c1 | -1 | -5% | 50µM* | 0% | 22µM* | ?
CS(=O)(=O)N(CC(=O)NCc1ccco1)c1ccc(OCc2ccccc2)cc1 | 1 | -10% | 71µM* | ? | nt | ?
